Here are results for 26 compounds from PubChem BioAssay (EPA / NIEHS).

The target of experiment [1] is Estrogen receptor (Homo sapiens) (UniProt P03372). Briefly: CCTE_Deisenroth_AIME_384WELL_LUC_Active: CCTE's 384-well Estrogen Receptor Transactivation Assay with AIME metabolic competence (ERTA luciferase; metabolism positive), Deisenroth Lab (AID 2284030). The gist of the method: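 Readout: bioluminescent luciferase induction in VM7Luc4E2 cells 24 hour after receiving medium from a 2 h rat hepatic S9 (induced, alginate microsphere) metabolism step. Concentrations 0.002 - 200 uM; activity scaled to 17beta-estradiol positive control.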
Estrogen receptor (Homo sapiens), sequence (P03372 whole entry, looked up): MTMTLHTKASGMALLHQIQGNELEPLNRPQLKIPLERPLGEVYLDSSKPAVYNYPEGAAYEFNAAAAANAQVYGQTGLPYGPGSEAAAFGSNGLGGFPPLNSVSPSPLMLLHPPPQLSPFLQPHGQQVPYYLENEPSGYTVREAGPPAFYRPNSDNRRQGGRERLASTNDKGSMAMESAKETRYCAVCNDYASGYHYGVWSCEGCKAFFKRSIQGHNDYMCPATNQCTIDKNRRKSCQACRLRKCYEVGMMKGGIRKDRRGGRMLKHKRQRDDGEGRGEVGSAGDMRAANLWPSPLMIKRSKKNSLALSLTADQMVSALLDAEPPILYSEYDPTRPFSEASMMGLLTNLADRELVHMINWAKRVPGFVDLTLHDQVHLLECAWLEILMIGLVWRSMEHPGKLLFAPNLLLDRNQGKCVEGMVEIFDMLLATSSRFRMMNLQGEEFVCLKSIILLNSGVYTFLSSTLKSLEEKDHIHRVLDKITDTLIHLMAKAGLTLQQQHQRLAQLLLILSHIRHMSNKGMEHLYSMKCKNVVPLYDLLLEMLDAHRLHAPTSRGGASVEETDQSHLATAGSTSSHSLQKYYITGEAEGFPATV

Experiment [2] is described as follows: CCTE_Deisenroth_AIME_384WELL_CTox_Active: Cytotoxicity Assessment (CTOX) in CCTE's 384-well Estrogen Receptor Transactivation Assay with AIME metabolic competence (metabolism positive), Deisenroth Lab (AID 2284037).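 Note: chemicals first conditioned 2 h by alginate-bound induced rat liver S9 before cells; activity means signal loss indicating cell death.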 The procedure, abridged: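 VM7Luc4E2 breast cells received medium pre-incubated 2 h with chemical over alginate microspheres holding induced male Sprague Dawley rat liver S9; viability read 24 h later by protease-substrate fluorescence. Loss of signal, bidirectional fit, 0.002–200 uM.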

Experiment [3] has as its target Estrogen receptor (Homo sapiens) (UniProt P03372). Briefly: CCTE_Deisenroth_AIME_384WELL_LUC_Inactive: CCTE's 384-well Estrogen Receptor Transactivation Assay without AIME metabolic competence (ERTA luciferase; metabolism negative), Deisenroth Lab (AID 2284038).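 Note: hits raise estrogen receptor luciferase signal so potencies reflect agonists.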 The gist of the method: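 VM7Luc4E2 ER transactivation, luciferase bioluminescence after 24 h, using medium pre-incubated 2 h with S9-free alginate microspheres. Concentrations 0.002–200 uM; gain of signal fitted relative to 17beta-estradiol.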

The nature of experiment [4]: CCTE_Deisenroth_AIME_384WELL_CTox_Inactive: Cytotoxicity Assessment (CTOX) in CCTE's 384-well Estrogen Receptor Transactivation Assay without AIME metabolic competence (metabolism negative), Deisenroth Lab (AID 2284039).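 Note: cell viability via live-cell protease substrate cleaved to fluorescent probe; cells exposed 24 h to medium preincubated 2 h with alginate-water beads without S9.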 The procedure, abridged:
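VM7Luc4E2 cells, metabolism-negative arm: test chemicals (0.002–200 uM, 10 points) pre-incubated 2 h with alginate-water microspheres, then medium transferred to cells for 24 h. Viability read as protease-substrate cleavage to fluorescent probe; loss-of-signal, bidirectional fitting.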

Experiment [5] can be described thus: CCTE_Shafer_MEA_dev_firing_rate_mean: CCTE's Neural Network Formation Assay for Mean Firing Rate, Shafer Lab (AID 2284031; active = hit-call score of the fitted dose curve at least 0.9, where 1 is the maximum; inactive = score below 0.9;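 for AC50: curve fitted for loss of firing so AC50 reflects decreased mean firing rate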). The procedure, abridged:
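Steps: seed rat cortical cells (1.5 x 10^5/well) with laminin on PEI-coated MEA; dose day 0; record DIV 5/7/9/12, full media and compound exchange after DIV 5 and 9 recordings; compute well-mean firing rate AUC.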

Experiment [6] in a line: CCTE_Shafer_MEA_dev_per_burst_spike_percent: CCTE's Neural Network Formation Assay for Percent of Spikes in a Burst, Shafer Lab (AID 2284032; active = hit-call score of the fitted dose curve at least 0.9, where 1 is the maximum; inactive = score below 0.9;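 for AC50: fitted as a decrease in burst spike percentage below DMSO baseline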). The gist of the method: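 Value is trapezoidal AUC over recordings on days 5, 7, 9 and 12 of the well-mean fraction of spikes falling in single-electrode bursts; rat cortical cultures exposed continuously from plating, treatment renewed DIV 5 and 9, fitted downward against DMSO.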

Values joined by “and” are separate entries in the source; they are usually repeats but may differ in a detail not shown here. Equal entries are not always repeated. Records with an inconclusive call do not appear. Active and inactive are the calls of the source. Rule for the calls, unless noted: active = hit-call score of the fitted dose curve at least 0.9, where 1 is the maximum; inconclusive = response in the unintended direction; inactive = score below 0.9.

With `Cc1ccc(N)cc1Cl`, the result in experiment [1], in experiment [2] and in experiment [3] was inactive.

As a reminder, the AC50 is the concentration giving half of the maximal activity seen. On to `O=C(Cc1ccccc1)c1ccccc1`, for which the AC50 in experiment [1] was 112 µM (active); in experiment [3], 72 µM (active). In addition, the result in experiment [2] and in experiment [4] was inactive.

Regarding `CNC(=O)O/N=C/C(C)(C)S(C)=O` (centres undefined), the compound was classed as inactive in experiment [1] and in experiment [3].

In the case of `CNC`, the call in experiment [1], in experiment [2], in experiment [3] and in experiment [4] was inactive.

With `ClC(Cl)=C(Cl)C(Cl)=C(Cl)Cl`, the compound was classed as inactive in experiment [1], in experiment [2], in experiment [3] and in experiment [4].

`O=C(O)C(F)(F)C(F)(F)C(F)(F)C(F)(F)C(F)(F)C(F)(F)F`: the compound was called inactive in experiment [5], in experiment [6] and in experiment [4].

Regarding `CC(=O)C=C(C)C`, the call in experiment [1], in experiment [2], in experiment [3] and in experiment [4] was inactive.

As to `Oc1cccc2cccnc12`, the compound was called inactive in experiment [2] and in experiment [4].

As for `CCOC(=O)Nc1cccc(OC(=O)Nc2ccccc2)c1`, the call in experiment [1] and in experiment [3] was inactive.

Consider `NNC(=S)NN`, for which the compound was classed as inactive in experiment [1], in experiment [2], in experiment [3] and in experiment [4].

Take `O=C1C(Cl)=C(Cl)C(=O)c2ccccc21`: the figures for the concentration at half-maximal activity (AC50) in experiment [2] and in experiment [4] were 163 µM (active) and 189 µM (active), respectively.

Turning to `COP(=O)(OC)O/C(=C\Cl)c1cc(Cl)c(Cl)cc1Cl`, the compound was called inactive in experiment [5], in experiment [6] and in experiment [3]. The AC50 in experiment [2] and in experiment [4] was 100 µM (active) throughout.

For the compound `C[C@@H]1C[C@@H]([C@H](O)CC2CC(=O)NC(=O)C2)C(=O)[C@@H](C)C1`, the concentration at half-maximal activity (AC50) in experiment [2] is 28.5 µM (active). The result in experiment [4] was inactive.

Consider `O=S(=O)(c1ccc(Cl)cc1)c1ccc(Cl)cc1`, for which the compound was called inactive in experiment [1], in experiment [3] and in experiment [4].

`CC(C)OC(=O)Nc1ccccc1`: the concentration at half-maximal activity (AC50) was 17 µM (active) in experiment [1] and 17.4 µM (active) in experiment [3].

With `COc1ccc(C=O)cc1`, the call in experiment [1], in experiment [2], in experiment [3] and in experiment [4] was inactive.

Regarding `c1cc[c]([Hg][c]2ccccc2)cc1`, the outcome in experiment [3] and in experiment [4] was inactive.

As for `O=C1CCCN1`, the call in experiment [1], in experiment [2], in experiment [3] and in experiment [4] was inactive.

For the compound `CC(=O)c1cc(C(C)(C)C)cc2c1CCC2(C)C`, the result in experiment [1], in experiment [2], in experiment [3] and in experiment [4] was inactive.

Turning to `CCOP(=S)(OCC)Oc1nc(Cl)c(Cl)cc1Cl`, the concentration at half-maximal activity (AC50) in experiment [5] is 13.3 µM (active) and 2.98 µM (active) and 12 µM (active); in experiment [6], 23.3 µM (active) and 15 µM (active) and 21.4 µM (active).

Take `[O-][Cl+2]([O-])O`: the outcome in experiment [1], in experiment [3] and in experiment [4] was inactive.

As for `Cn1sc(Cl)cc1=O`, the AC50 in experiment [5] is 8.69 µM (active); in experiment [6], 4.02 µM (active).

Take `COP(=O)(OC)OC`: the compound was classed as inactive in experiment [1] and in experiment [3].

`CC1(C)CCC(Cc2ccc(Cl)cc2)C1(O)Cn1cncn1` (centres undefined): the values for the AC50 in experiment [2] and in experiment [4] were 120 µM (active) and 119 µM (active), respectively.

Take `CCCCCCCCSC(=O)Oc1cc(Cl)nnc1-c1ccccc1`: the result in experiment [1], in experiment [2], in experiment [3] and in experiment [4] was inactive.

Regarding `NC(=O)O`, the compound was called inactive in experiment [1], in experiment [2], in experiment [3] and in experiment [4].
